# Activity calls are given as the source filed them.
# Tests used:
# [1] = system: Human papillomavirus type 1a protein E7 (residues 44-93); assay: small molecules binding HPV E7 44-93 – biochemical, small-molecule microarray, residues 44-93, 635 nm fluorescence, primary screen (AID 1108); details: fluorescence 635 nm, higher = more signal;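 also: E7 fragment applied at 1 µg/mL in TBST for 1 h at 4 C; score combines spot fluorescence with its signal to noise ratio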
# [2] = hepatitis C replication reporter changes, two-sided – Huh7 cells, luciferase reporter, HCV replication inhibitor project, primary screen (AID 1109); details: Huh7 HCV replicon luciferase reporter, 48 h; higher = more signal;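 also: huh7 hepatoma cells harbouring a luciferase neomycin HCV replicon reporter; luciferase luminescence as measure of HCV replicon replication; test concentration not given here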
# [3] = molecular target: Left-right determination factor 2 (Homo sapiens) (UniProt O00292); assay: small molecules binding LEFTY2 protein – biochemical, small-molecule microarray, 635 nm fluorescence scan, primary screen (AID 1110); details: higher = more signal
# Sequence of Left-right determination factor 2 (Homo sapiens) (O00292 whole entry, looked up): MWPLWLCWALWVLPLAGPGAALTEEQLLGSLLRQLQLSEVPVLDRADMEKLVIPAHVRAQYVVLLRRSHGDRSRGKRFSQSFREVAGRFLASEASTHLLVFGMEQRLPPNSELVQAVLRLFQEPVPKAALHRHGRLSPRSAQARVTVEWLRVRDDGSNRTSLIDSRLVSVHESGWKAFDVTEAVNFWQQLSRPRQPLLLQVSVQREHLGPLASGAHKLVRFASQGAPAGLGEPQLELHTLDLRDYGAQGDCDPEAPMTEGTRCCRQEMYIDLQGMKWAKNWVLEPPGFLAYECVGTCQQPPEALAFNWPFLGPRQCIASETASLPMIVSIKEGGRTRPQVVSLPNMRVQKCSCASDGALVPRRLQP
# [4] = molecular target: Calmodulin-1 (Homo sapiens) (UniProt P0DP23); assay: small molecules binding calmodulin-1 with EGTA – biochemical, small-molecule microarray, Cy5-labelled CALM1, profiling panel (AID 1111); details: Cy5-CALM1 binding fluorescence, higher = more signal;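 also: labelled calmodulin applied in Tris saline Tween buffer holding calcium plus EGTA and DTT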
# [5] = molecular target: Calmodulin-1 (Homo sapiens) (UniProt P0DP23); assay: small molecules binding Ca-loaded calmodulin-1 – biochemical, small-molecule microarray, Cy5-labelled CALM1, plus calcium, artefact control for SMM control-protein annotation, profiling panel (AID 1112); details: Cy5-CALM1 binding fluorescence, higher = more signal;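 also: score merges spot fluorescence with signal to noise from triplicate slides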
# [6] = probe aWnt5a binding to arrayed compounds – biochemical, biotinylated probe, 635/667 nm fluorescence, primary screen (AID 1113); details: small-molecule microarray, higher = more signal;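 also: score merges 667 nm fluorescence intensity with signal-to-noise per printed feature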
# [7] = probe aShh binding to arrayed compounds – biochemical, biotinylated probe, 635/667 nm fluorescence, primary screen (AID 1114); details: small-molecule microarray, higher = more signal;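 also: probe is biotin-labelled aShh protein from a stem cell growth factor screen; measures binding of labelled protein to compounds printed on the slide; score merges feature fluorescence at 667 nm with signal-to-noise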
# [8] = probe aNog binding to arrayed compounds – biochemical, biotinylated probe, 635/667 nm fluorescence, primary screen (AID 1115); details: small-molecule microarray, higher = more signal;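 also: probe is biotinylated aNog protein used at 0.15 µg/mL for 1 h at 4 C; z-score combines 667 nm fluorescence of each spot with its signal to noise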
# [9] = molecular target: Torsin-1A-interacting protein 1 (Homo sapiens) (UniProt Q5JTV8); assay: compound microarray binding of lysate hLAP1 – cell lysate, small-molecule microarray, COS7 lysate, 635/667 nm fluorescence, primary screen (AID 1116); details: 635 nm fluorescence, higher = more signal
# Sequence of Torsin-1A-interacting protein 1 (Homo sapiens) (Q5JTV8 whole entry, looked up): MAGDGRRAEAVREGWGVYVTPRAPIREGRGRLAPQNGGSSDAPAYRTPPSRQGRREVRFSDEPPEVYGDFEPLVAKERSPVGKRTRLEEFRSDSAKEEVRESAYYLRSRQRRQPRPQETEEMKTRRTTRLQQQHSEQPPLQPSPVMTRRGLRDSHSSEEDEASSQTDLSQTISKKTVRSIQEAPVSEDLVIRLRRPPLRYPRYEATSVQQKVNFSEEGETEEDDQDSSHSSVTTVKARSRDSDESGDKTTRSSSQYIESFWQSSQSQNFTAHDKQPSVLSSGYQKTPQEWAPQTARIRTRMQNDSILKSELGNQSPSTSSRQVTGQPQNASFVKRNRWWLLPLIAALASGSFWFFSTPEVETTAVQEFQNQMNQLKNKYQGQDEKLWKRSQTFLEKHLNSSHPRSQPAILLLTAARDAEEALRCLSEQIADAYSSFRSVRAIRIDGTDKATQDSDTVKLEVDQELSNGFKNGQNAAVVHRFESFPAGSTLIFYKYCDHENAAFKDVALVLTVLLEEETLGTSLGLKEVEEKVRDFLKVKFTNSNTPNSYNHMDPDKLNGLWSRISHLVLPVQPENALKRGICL
# [10] = molecular target: Alpha-bungarotoxin (Bungarus multicinctus) (UniProt P60615); assay: compounds binding labelled alpha-BTX control protein – biochemical, small-molecule microarray, Alexa647 label, 635/667 nm fluorescence, artefact control for SMM control protein annotation, profiling panel (AID 1117); details: alpha-BTX-A647 binding fluorescence, higher = more signal
# Sequence of Alpha-bungarotoxin (Bungarus multicinctus) (P60615 whole entry, looked up): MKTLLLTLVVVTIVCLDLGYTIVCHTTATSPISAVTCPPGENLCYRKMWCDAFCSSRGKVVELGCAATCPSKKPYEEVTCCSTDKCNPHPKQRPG
# [11] = molecular target: Albumin (Bos taurus) (UniProt P02769); assay: compounds binding labelled BSA control protein – biochemical, small-molecule microarray, Alexa647 label, 635/667 nm fluorescence, artefact control for SMM control protein annotation, profiling panel (AID 1118); details: BSA-A647 binding, fluorescence 635 nm, higher = more signal;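 also: score merges 667 nm emission intensity and signal-to-noise per printed compound spot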
# Sequence of Albumin (Bos taurus) (P02769 whole entry, looked up): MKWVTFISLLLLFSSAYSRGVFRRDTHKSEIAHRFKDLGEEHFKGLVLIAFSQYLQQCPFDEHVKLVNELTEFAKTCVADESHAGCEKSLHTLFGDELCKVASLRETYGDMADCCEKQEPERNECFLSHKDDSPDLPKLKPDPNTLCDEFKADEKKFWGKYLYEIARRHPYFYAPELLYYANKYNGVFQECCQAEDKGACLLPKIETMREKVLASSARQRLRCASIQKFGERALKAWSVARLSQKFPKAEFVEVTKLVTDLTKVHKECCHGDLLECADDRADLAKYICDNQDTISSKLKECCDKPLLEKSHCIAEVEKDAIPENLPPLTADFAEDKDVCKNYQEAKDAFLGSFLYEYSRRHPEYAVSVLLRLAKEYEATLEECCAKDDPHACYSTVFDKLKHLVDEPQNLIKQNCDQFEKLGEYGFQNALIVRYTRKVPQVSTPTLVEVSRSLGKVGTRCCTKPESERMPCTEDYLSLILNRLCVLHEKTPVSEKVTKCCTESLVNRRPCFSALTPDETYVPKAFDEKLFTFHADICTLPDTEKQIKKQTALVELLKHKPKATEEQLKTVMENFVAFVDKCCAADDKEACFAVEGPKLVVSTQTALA
# [12] = probe aXIP binding to arrayed compounds – biochemical, NeuroSMM set, 635/667 nm fluorescence, primary screen (AID 1119); details: small-molecule microarray, higher = more signal, called active from +8 up or from −8 down;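 also: probe is the protein aXip251-270 applied at 1 µg/mL to compound-printed slides; binding of probe to printed compounds measured as 667 nm fluorescence plus signal to noise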
# [13] = probe aNOTCH3 binding on compound microarray – biochemical, small-molecule microarray, 635/667 nm fluorescence, primary screen (AID 1120); details: higher = more signal;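 also: probe is a biotin-tagged antibody raised against NOTCH3 rather than NOTCH3 protein; score merges spot fluorescence near 667 nm with spot signal to noise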
# [14] = probe aNOTCH2 binding on compound microarray – biochemical, small-molecule microarray, 635/667 nm fluorescence, primary screen (AID 1121); details: higher = more signal;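 also: score merges feature fluorescence read at 667 nm with its signal to noise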
# [15] = molecular target: Carbonic anhydrase 2 (Homo sapiens) (UniProt P00918); assay: compounds binding carbonic anhydrase 2 – biochemical, small-molecule microarray, Alexa647-labelled CAII, profiling panel (AID 1122); details: CAII-A647 binding fluorescence, higher = more signal
# [16] = COS7 lysate on small-molecule microarray, probe aHis, 635 nm (AID 1123); details: COS7 cell lysate, fluorescence, higher = more signal;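 also: z-score combines 667nm fluorescence intensity with signal-to-noise per printed compound spot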
# [17] = probe aLAP1 signal on lysate-treated microarray – cell lysate, small-molecule microarray, COS7 lysate, primary screen (AID 1124); details: probe aLAP1, fluorescence, higher = more signal;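 also: lysate comes from COS7 cells expressing LAP1 and is applied at 0.3 µg/mL; score merges spot fluorescence near 667 nm with signal-to-noise over triplicate slides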
# [18] = system: Sam68 (KHDRBS1); assay: compounds binding KHDRBS1 protein – biochemical, small-molecule microarray, 635 nm fluorescence, primary screen (AID 1125); details: higher = more signal;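 also: score merges 667 nm channel intensity with signal to noise over triplicate slides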
# [19] = system: Chordin-like protein 2 (CHRDL2); assay: compounds binding chordin-like 2 – biochemical, small-molecule microarray, 635 nm fluorescence, primary screen (AID 1126); details: fluorescence 635 nm, higher = more signal;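 also: printed compound slides probed with Chrdl2 protein at 4 µg/mL for 1 h at 4 C; score merges 667 nm emission intensity with signal to noise over three replicate slides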
# [20] = molecular target: Concanavalin-A (Canavalia ensiformis) (UniProt P02866); assay: compounds binding concanavalin A lectin – biochemical, small-molecule microarray, Alexa647 label, 635 nm, artefact control for SMM control protein annotation, primary screen (AID 1127); details: ConA-A647 binding fluorescence, higher = more signal;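 also: z combines 667 nm emission intensity with signal-to-noise across three replicate slides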
# Sequence of Concanavalin-A (Canavalia ensiformis) (P02866 whole entry, looked up): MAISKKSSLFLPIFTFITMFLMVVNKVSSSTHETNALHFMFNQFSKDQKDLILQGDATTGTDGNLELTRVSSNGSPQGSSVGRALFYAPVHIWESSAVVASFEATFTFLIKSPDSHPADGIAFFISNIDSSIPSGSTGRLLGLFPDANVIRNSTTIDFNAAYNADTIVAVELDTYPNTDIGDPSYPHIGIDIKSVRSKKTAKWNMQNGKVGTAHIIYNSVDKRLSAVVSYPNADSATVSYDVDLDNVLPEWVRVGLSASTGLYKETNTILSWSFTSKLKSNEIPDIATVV
SMILES,composite z-score [1],z-score [2],composite z-score [3],composite z-score [4],composite z-score [5],composite z-score [6],composite z-score [7],composite z-score [8],composite z-score [9],composite z-score [10],composite z-score [11],composite Z-score [12],composite z-score [13],composite z-score [14],composite z-score [15],composite z-score [16],composite z-score [17],composite z-score [18],composite z-score [19],composite z-score [20]
O=C1[C@H]2[C@H]3[C@H](O)[C@H](O)CC(=NOC[C@@H](O)COCc4ccco4)[C@@H]3CC[C@H]2C(=O)N1C[C@@H]1CCCO1,0.0714,0.557,1.11,-1.05,-1.73,-0.117,-0.0553,-0.218,0.3,-0.075,0.63,0.381 (inactive),-0.0345,-0.0986,-0.267,0.155,0.174,0.902,1.53,-0.281
CON=C(C)CCC(=O)OC[C@H]1O[C@H](c2ccccc2)C=C[C@@H]1Oc1ccc(OC)cc1,-0.65,0.275,0.353,-0.515,-0.724,0.0257,-0.0769,-0.148,0.474,-0.0686,0.443,-0.222 (inactive),-0.0687,-0.146,-0.185,-0.0845,0.2,-0.209,0.406,0.0078
O=c1n(Cc2cc3c(cc2Cl)OCO3)c(=O)n2n1CC[C@@H]1C(=NOC[C@@H](O)COCc3ccco3)[C@H]3O[C@H]3[C@@H](O)[C@@H]12,0.77,-0.76,0.436,-0.25,-0.535,-0.0556,-0.0709,-0.0544,0.469,0.423,-0.0922,-0.263 (inactive),-0.0841,-0.0974,0.351,-0.0175,0.0735,0.175,0.57,0.392
COc1cccc([C@H]2Oc3ccc(OC)cc3C(=NO[C@@H]3O[C@H](COC(C)=O)[C@@H](OC(C)=O)[C@H](OC(C)=O)[C@H]3OC(C)=O)[C@@H]2O)c1,0.104,-1.12,0.507,-0.446,-0.552,0.0206,0.137,0.124,-0.178,-0.275,0.0351,1.25 (inactive),-0.0598,-0.141,-0.403,0.1,0.474,0.153,-0.0174,-0.143
CO[C@H]1COC(=O)[C@@H](C)COC(=O)[C@@H](OCc2ccccc2)C=C[C@@H]1C,-0.193,-1.38,0.281,0.0243,-0.642,-0.0346,-0.276,-0.37,-0.0153,-0.807,-0.858,-0.535 (inactive),-0.103,-0.115,-0.369,-0.194,-0.259,-0.234,0.159,-0.459
CC(C)(C)N1C(=O)[C@H]2[C@H]3[C@H](O)[C@H](O)CC(=NOCc4ccccc4)[C@H]3CC[C@H]2C1=O,-0.397,0.561,-0.0786,0.157,-0.272,-0.0125,-0.154,0.299,0.185,1.28,0.0116,-0.491 (inactive),0.0961,-0.057,-0.0598,0.376,0.699,-0.217,0.737,-0.344
CCOC(=O)[C@H](CC(C)C)NC(=O)CCC1CC(OC(=O)NCc2cccc3ccccc23)CC2(CCCC(COC(=O)NCCc3ccc(Cl)cc3)O2)O1 (stereo not given in full),0.529,-0.707,0.486,0.0203,-0.117,-0.191,-0.473,-0.114,0.161,0.557,0.332,-0.536 (inactive),0.0203,-0.164,0.151,0.416,-0.175,0.456,0.439,0.0711
CO[C@H](C1CCCCC1)[C@H](C)C=CCC(=O)OCCCc1ccccc1,-0.743,0.714,0.291,-0.376,-0.937,-0.0874,-0.366,-0.27,0.099,-0.051,-0.553,0.349 (inactive),-0.125,-0.0751,-0.3,-0.856,-0.133,-0.53,0.562,-0.394
COc1ccc(COC(=O)NN=C2C[C@@H](O)[C@@H](O)[C@@H]3[C@@H]4C(=O)N(Cc5ccccc5)C(=O)[C@@H]4CC[C@H]23)cc1,1.36,-0.632,-0.475,0.0114,-0.435,-0.0758,-0.206,0.194,0.589,0.469,0.719,-0.201 (inactive),0.0418,-0.348,-0.17,0.341,-0.173,0.0827,-0.709,-0.266
O=C1CCCC(C2=CCCCC2=O)C1 (stereo not given),-0.281,-0.293,0.524,-0.732,-1.38,-0.0548,0.116,-0.14,0.086,-0.19,-0.599,0.675 (inactive),0.152,-0.112,-0.139,0.0016,0.0781,-0.532,1.06,-0.719
C[C@H]1CC[C@H]2C(=O)OC(CO)CN2[C@@H]1c1ccc(Br)cc1 (stereo not given in full),-0.558,-0.125,0.137,-0.201,-0.607,-0.0778,0.0284,-0.178,-0.303,0.867,0.0691,0.456 (inactive),-0.0647,-0.192,-0.244,-0.416,-0.311,0.253,0.453,-0.17

# Source: PubChem BioAssay
